Laboratory results reported in PubChem BioAssay AID751 (NMMLSC, 2007).
The whole screen tested about 24,000 compounds, of which about 40 (0.2%) were called active.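 How the source made its calls: active means inhibition of disassembly above about 33% (limit read from the data); inconclusive means likely self-fluorescent, control bead median signal at least 40; inactive means the rest.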 Shown is part of a subset that was picked to be rich in actives.

tested on: 26S proteasome (yeast, GFP-tagged, ATP-dependent disassembly); test: inhibitors of ATP-driven 26S proteasome dissociation, primary screen, biochemical, bead-based flow cytometry, GFP-tagged proteasome (AID 751); conditions: anti-FLAG beads, active compounds read high, concentration not given here;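 further: plate controls were ATP control with full disassembly for no effect and ATP-gamma-S intact proteasomes for full effect; higher percent means more bead fluorescence retained so stronger block of disassembly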

Inhibition of disassembly, inactive:
O=C(NCc1cccs1)c1ccc2c(c1)ncn2C1CCCC1 0.01%
CC12CN3CC(C)(CN(C1)C3c1ccc(Cl)cc1Cl)C2=O (stereo not given) 1.12%
O=C(CN1CCN(c2ccccc2F)CC1)c1ccc2c(c1)OCO2 -0.87%
O=C(CCCCn1c(=O)[nH]c2ccccc2c1=O)NCc1ccc2c(c1)OCO2 1.45%
CCOC(=O)Cc1csc(NC(=O)CN(C)S(=O)(=O)c2ccc3c(c2)CCC(=O)N3)n1 0.365%
O=c1c2[nH]c3ccc(Cl)cc3c2ncn1Cc1ccccn1 -0.64%
O=C(COc1ccccc1F)NC1CC1 -1.13%
Cc1c2cn[nH]c(=O)c2c(C)n1Cc1ccc(F)cc1 2.63%
COc1cccc(-n2c(Cc3cc(=O)[nH]c(=O)[nH]3)nnc2SCC(=O)Nc2ccccc2)c1 -1.55%
CCCn1c(C(O)c2ccc(OCC)cc2)nc2ccccc21 (stereo not given) 0.49%
N#CCCn1ncc2ccccc21 -0.94%
CC(C)CNC(=O)c1cc(-c2ccc(Br)cc2)on1 -0.25%
CCOc1ccc(C2C(C(=O)NC)=C(C)Nc3nc4ccccc4n32)cc1OC (stereo not given) -0.82%
COCCCN(C(=O)Cn1ncc2c(=O)oc3ccc(C)cc3c21)C(C)c1ccncc1 (stereo not given) -1.07%
CN1CCN(CCCNC(=O)c2cc3c(=O)oc4ccccc4c3s2)CC1 -0.65%
O=C(CCN1C(=O)c2ccncc2C1=O)Nc1ccc2c(c1)OCCO2 -0.98%
COc1ccc(CN(C(=O)c2cccs2)c2nccs2)cc1OC 0.76%
CCSc1nc2c(c(=O)[nH]1)C(c1cccnc1)C(C(=O)OC(C)C)=C(C)N2 (stereo not given) 0.035%
CCOC(=O)C1CCN(C(=O)Cc2c(C(=O)O)[nH]c3ccccc23)CC1 1.78%
Cc1nc2ncnn2c(C)c1CCC(=O)N1CCN(C(=O)c2ccco2)CC1 -0.22%
CCOC(=O)Cn1c(=O)oc2cc(S(=O)(=O)NCC3CCCO3)ccc21 (stereo not given) -1.43%
CCOc1ccc(CC(=O)Nc2ccc(S(=O)(=O)Nc3cc(C)on3)cc2)cc1OCC 1.32%
Cn1cccc1Cc1nnc(SCC(=O)NCc2ccc3c(c2)OCO3)n1CCc1ccccc1 1.04%
CCOC(=O)C1CCN(C(=O)c2oc3ccc(S(=O)(=O)N4CCCCCC4)cc3c2C)CC1 0.89%
Cc1oc(-c2cccc(Cl)c2)[n+]([O-])c1C -1.38%
COc1cccc(NC(=O)Cn2cnc3sc(C)c(S(=O)(=O)N4CCN(C)CC4)c3c2=O)c1 -0.73%
Cc1ccc(N(C(=O)CC2NC(=O)NC2=O)C2(C(=O)NC3CCCC3)CCCCC2)cc1 (stereo not given) -0.11%
COc1ccc(S(=O)(=O)NC2(C(F)(F)F)N=C3SCCN3C2=O)cc1 (stereo not given) 0.29%
COc1ccc(Cn2nnc3c(=O)[nH]c(C4CCN(C(=O)c5ccccc5Cl)CC4)nc32)cc1 -0.42%
COc1ccc2c(c1)CCc1c(C(=O)N3CCCC3)noc1-2 -0.25%
COc1ccccc1CNC(=O)CCCn1c(=O)c2ccccc2n(CC(=O)NC2CCCC2)c1=O -1.05%
COc1ccc(NC(=O)CN2CCN(S(=O)(=O)c3ccc(F)cc3)CC2)cc1Cl 0.32%
O=S(=O)(NCc1ccccc1Cl)c1cnc[nH]1 1.99%
C#CC(C)(C)NC(=O)CSc1nc2c(c(=O)n(C)c(=O)n2C)n1CCCC 0.06%
CCOc1ccccc1NC(=O)C1CCC(CNc2c(N3CCOCC3)c(=O)c2=O)CC1 (stereo not given) 0.11%
O=C1c2cccnc2C(=O)N1Cc1cccs1 -1.73%
O=C(Nc1c2c(nn1-c1ccc(F)cc1)CS(=O)C2)C12CC3CC(CC(C3)C1)C2 (stereo not given) -2.52%
C=CCOc1ccc(C2/C(=C(\O)c3c(C)[nH]c(C(=O)OC)c3C)C(=O)C(=O)N2CCN(C)C)cc1 (stereo not given) -2.37%
COC(=O)C1C(=O)c2c([nH]c(C(=O)OCCSC)c2C)CC1C (stereo not given) -0.89%
COC(=O)c1ccccc1NC(=O)c1cncc(Br)c1 1.29%
COc1ccccc1NC(=O)CN1CCN(S(=O)(=O)c2ccc(Br)cc2)CC1 -0.52%
CCOC(=O)N1CCC(NC(=O)CN2C(=O)COc3ccc(C(C)(C)C)cc32)CC1 -0.61%
COc1ccc(OC)c(NC(=O)CC(Cc2ccccc2OC)C(=O)O)c1 (stereo not given) -1.04%
Nc1nonc1C(=O)NCCc1ccccc1 -0.31%
COCCNC(=S)c1ccc(OC)cc1 -2.83%
CN1C(=O)c2ccccc2C(C(=O)NCCCN2CCCC2)C1c1c[nH]c2ccccc12 (stereo not given) 1.77%
CCOC(=O)c1sc(=S)n2c1[nH]c(=O)c1ccc(C(=O)OC)cc12 0.98%
COc1ccc(OC)c(N=Cc2c(O)[nH]c3ccccc23)c1 25.8%
Fc1ccccc1C(c1nnnn1Cc1ccc2c(c1)OCO2)N1CCN(Cc2ccccc2)CC1 (stereo not given) -0.69%
O=C(c1ccc2c(c1)N(Cc1ccc(F)cc1)C(=O)CS2)N1CCOCC1 3.05%
CN(C)S(=O)(=O)c1cccc(C(=O)Nc2cccnc2)c1 0.3%
Cc1c(C(=O)N2CC(C)OC(C)C2)sc2nc(-c3ccccc3)cn12 (stereo not given) 0.65%
Cc1nc2sc(C(c3ccco3)N3CCC4(CC3)OCCO4)c(O)n2n1 (stereo not given) -1.33%
Cc1nc2ccc(S(=O)(=O)NC(C(=O)N3CCCCCC3)C(C)C)cc2s1 (stereo not given) 0%
CCOC(=O)c1c(C)oc2ccc(OCC(=O)N(CC)CC)cc12 0.35%
CCOC(=O)c1nnn(CC(=O)Nc2cccc(F)c2)c1C(=O)OCC -0.09%
CCN(CC)C(=O)N1CCN(C(=O)c2ccc(C)cn2)CC1 0.26%
Cc1ccc(-n2ncc3c(=O)[nH]cnc32)c(C)c1 -2.48%
CC(=O)Nc1nonc1-c1nc2ccccc2n1Cc1ccccn1 5.18%
COc1ccccc1N1CCN(c2nc3ccccc3n3nnnc23)CC1 22.2%
